# HPGD block = blocks human HPGD enzyme activity; Potency, µM, without a hit: top-dose activity change, negative = inhibition, hits mostly inhibitors; P15428; hit rate 4.3% among 150,000; purified HPGD, NADH fluorescence kinetic, PGE2 substrate; active = well fitted inhibition curve with a large enough effect, not every such curve was filed as active; inconclusive = small, poorly fitted or top-dose-only effect, or another doubt; inactive = no such curve, though single readings can be large or run the other way
# Target sequence (P15428 whole entry, looked up): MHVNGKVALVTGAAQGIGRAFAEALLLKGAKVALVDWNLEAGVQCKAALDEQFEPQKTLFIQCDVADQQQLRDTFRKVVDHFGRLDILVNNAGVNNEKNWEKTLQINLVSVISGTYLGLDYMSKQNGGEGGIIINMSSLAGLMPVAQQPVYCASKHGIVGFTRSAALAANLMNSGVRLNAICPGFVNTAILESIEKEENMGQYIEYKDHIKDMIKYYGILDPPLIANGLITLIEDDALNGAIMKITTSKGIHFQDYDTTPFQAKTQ
#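 NADH formation kinetics: reaction with 30 uM PGE2 and 1 mM NAD+ (final), 20 nM enzyme, Tris-HCl pH 8 with Tween 20, after 15 min compound preincubation at room temperature. Fluorescence change, last versus first of five reads.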
# Tau fluor counter = counter-screen for tau fibril formation inhibitors. tau K18 P301L Alexa594 fluorescence, heparin fibrillization. Potency, µM (highest dose often 57.7 µM), for inactives: at the highest dose activity change, negative = decrease. hit rate 0.93% among 280,000; also: nearly all actives have a fitted effect of over 55% in size
#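 Human tau K18 P301L (15 uM unlabeled, 0.24 uM Alexa 594-labeled) in 100 mM sodium acetate pH 7 with 20 uM heparin, 6 hr at 37 C. ThT 30 uM added, 1 hr ambient; Alexa 594 FP and total fluorescence read at 555/632 nm.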
# Tau ThT inhib = tau fibrillization inhibition (ThT binding). P10636. recombinant tau K18 P301L, heparin-induced fibrillization, ThT fluorescence. Potency, µM (doses to about 57.4 µM), inactives show at the highest dose activity, negative = inhibition, most hits filed as inhibitors. hit rate 2.1% among 270,000; also: nearly all actives have a fitted effect of over 55% in size
#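 Fibril formation assay: tau K18 P301L at 15 uM with trace Alexa 594 label, heparin inducer 20 uM, pH 7 sodium acetate buffer, 37 C for 6 hr; endpoint ThT signal.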
# Tau fibril FP = inhibitors of human tau fibril formation; K18 P301L tau heparin fibrillization, Alexa594 FP, 6 h; Potency, µM (series often up to 57.7 µM), for the others: top-dose activity, negative = inhibition, actives largely listed as inhibitors; hit rate 0.39% among 280,000; AID 1468; also: nearly all actives have a fitted effect of over 55% in size
#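 Compound effects on tau fibrillization are measured by Alexa 594 fluorescence polarization (ex 555, em 632 nm). K18 P301L tau is used at 15 uM with 0.24 uM labeled tracer, and 20 uM heparin induces aggregation over 6 hr at 37 C.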
# ALDH1A1 inh = ALDH1A1 (human) enzyme inhibition. Purified ALDH1A1, NADH fluorescence, propionaldehyde substrate. hit rate 7.3% among 220,000. Potency, µM (series often up to 75.3 µM), inactives show at the highest dose activity, negative = inhibition, hits mostly inhibitors. P00352. AID 1030; active = well fitted inhibition curve with a large enough effect, not every such curve was filed as active; inconclusive = small, poorly fitted or top-dose-only effect, or another doubt; inactive = no such curve, though single readings can be large or run the other way;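 also: plate controls were no enzyme wells and a reference inhibitor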
# Target sequence (P00352 whole entry, looked up): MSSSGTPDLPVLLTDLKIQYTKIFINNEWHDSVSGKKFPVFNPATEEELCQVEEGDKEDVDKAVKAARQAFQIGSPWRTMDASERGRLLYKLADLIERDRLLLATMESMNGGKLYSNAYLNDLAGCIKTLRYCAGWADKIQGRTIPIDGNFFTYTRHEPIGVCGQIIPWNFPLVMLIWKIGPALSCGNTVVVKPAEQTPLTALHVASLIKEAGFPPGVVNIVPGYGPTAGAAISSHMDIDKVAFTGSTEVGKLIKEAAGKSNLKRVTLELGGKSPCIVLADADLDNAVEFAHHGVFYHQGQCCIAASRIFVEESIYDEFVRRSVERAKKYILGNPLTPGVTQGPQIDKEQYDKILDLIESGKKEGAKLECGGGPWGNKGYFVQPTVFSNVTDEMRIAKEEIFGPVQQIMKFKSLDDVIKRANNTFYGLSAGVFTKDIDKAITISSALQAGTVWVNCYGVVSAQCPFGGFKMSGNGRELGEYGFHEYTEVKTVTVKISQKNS
# KDM4E inh = inhibitors of human JMJD2E histone demethylase. B2RXH2. JMJD2E catalytic domain, FDH-coupled NADH fluorescence (FDH is formaldehyde dehydrogenase). Potency, µM (series often up to 57.1 µM), without a hit: at the highest dose activity change, negative = inhibition, most hits filed as inhibitors. hit rate 1.6% among 230,000; active = well fitted inhibition curve with a large enough effect, not every such curve was filed as active; inconclusive = small, poorly fitted or top-dose-only effect, or another doubt; inactive = no such curve, though single readings can be large or run the other way;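 also: 0% = wells with enzyme and -100% = buffer wells without enzyme; nearly all actives have a fitted effect of over 50% in size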
# * marks the source's active call; other numbers are inactive results; ? = inconclusive; . = no result given; [ ] = dose if it differs, or a comment. An excerpt weighted towards active compounds, which were near 9.9% of everything screened. Unless noted, calls follow the shape of the dose curve; as a rule, active = well fitted curve in the direction sought with a large enough effect; inconclusive = small, poorly fitted or top-dose-only effect, or another doubt; inactive = no such curve, though single readings can be large; an effect the other way counts as inactive or inconclusive. Unless noted, % is scaled to controls: 0 for no effect and ±100 for the full control effect; potency is read from the fitted curve at half-maximal effect.
SMILES,HPGD block,Tau fluor counter,Tau ThT inhib,Tau fibril FP,ALDH1A1 inh,KDM4E inh
O=C(CSc1ccc2c(c1)OCCO2)NCc1ccco1,25.1µM*,-9.4%,?,-7.2%,14.1µM*,1.1%
CCCCCCCCCc1nc2sc3c(c2c(=O)n1NC(=O)c1ccc([N+](=O)[O-])cc1)CC(C)(C)OC3,-6.5%,11.1%,12.4%,3.6%,7.08µM*,-6.9%
Cc1cccc(NC(=S)NNC(=S)NCc2ccccc2)c1,?,-19.9%,-17.3%,1.0%,1.58µM*,12.7%
CCC(c1nnnn1CCOC)N(Cc1cc2c(C)cc(C)cc2[nH]c1=O)CC1CCCO1 (stereo not given),-3.2%,-1.2%,-7.1%,1.8%,11.2µM*,0.0%
CCOc1ccccc1-n1c(N)c(C(N)=O)sc1=S,-25.7%,-7.4%,-0.1%,-1.9%,?,-2.2%
COc1ccc(C2c3sc(=O)[nH]c3SC3C4CCC(C4)C23)cc1 (stereo not given),?,-28.0%,?,-8.9%,22.4µM*,2.2%
Cn1cc(S(=O)(=O)N2CCCCC2)cc1C(=O)N1CCN(c2ccc(F)cc2)CC1,.,-0.5%,3.7%,0.0%,.,.
C=CCN1C(=O)CSc2ccc(C(=O)NCCC3=CCCCC3)cc21,-14.0%,-10.2%,-20.7%,11.5%,12.6µM*,-0.2%
Cc1ccc(N2CCn3c2nc2c3c(=O)n(CCCc3ccccc3)c(=O)n2C)cc1C,.,11.4%,11.9%,-7.4%,.,.
CC1(C)CC(=O)C(C=NCCN2CCN(C(=O)NC34CC5CC(CC(C5)C3)C4)CC2)=C(O)C1,-8.6%,-3.6%,-6.5%,0.8%,15.8µM*,0.5%
COc1cccc(-n2nnnc2SCC(=O)Nc2nc3c(s2)CCCC3)c1,25.1µM*,11.7%,15.5%,7.0%,?,-6.4%
CSc1nc(N)nc(SCC(=O)CC(=O)OC(C)C)c1C#N,-19.2%,-20.0%,-8.7%,-3.0%,-6.9%,6.7%
O=C(CCc1c[nH]c2ccccc12)NCC1CCCO1 (stereo not given),14.1µM*,-9.7%,-11.5%,4.3%,9.2%,-2.3%
COC(=O)C1(O)CC(C(C)C)=NN1C(=O)c1ccccc1 (stereo not given),2.8%,1.1%,0.0%,-1.5%,3.7%,-3.0%
O=C(CCCCn1c(=O)c2ccccc2n(Cc2ccccc2F)c1=O)NC1CCN(Cc2ccccc2)CC1,.,-13.6%,?,-7.6%,3.4%,-12.7%
COc1cc(OC)cc(C(=O)NC2CCN(Cc3nnnn3Cc3ccc(F)cc3)CC2)c1,.,-14.1%,-9.4%,6.1%,-11.7%,1.8%
COc1ccc(NC(=O)CSc2nc(N)c(C(=O)Nc3ccc(N(C)C)cc3)s2)cc1,-10.2%,?,2.51µM*,14.7%,?,-8.5%
COc1ccc(/C=N/NC(C)(C)C)c(OC)c1,.,0.2%,-1.2%,5.7%,20µM*,?
Cc1ccc(S(=O)(=O)N2CCN(CC(=O)NC3CCCc4ccccc43)CC2)c(C)c1 (stereo not given),-7.5%,-6.1%,-16.0%,7.6%,12.6µM*,-1.3%
Cc1ccc(C(=O)CC2(O)C(=O)N(Cc3ccc4c(c3)OCO4)c3ccccc32)cc1 (stereo not given),-17.8%,-17.4%,-16.2%,3.5%,1.41µM*,4.6%
COc1cccc(C(=O)CC2(O)C(=O)N(Cc3ccccc3)c3ccccc32)c1 (stereo not given),.,-10.2%,-8.9%,0.4%,.,.
CC(=O)c1ccc(NC(=O)CSc2nnc(-c3ccco3)c(-c3ccco3)n2)cc1,.,?,3.98µM*,8.91µM*,1.41µM*,15.8µM*
COc1ccc(S(=O)(=O)N(C)C)cc1NCC(=O)Nc1ccc(Br)cc1F,-13.7%,0.7%,3.9%,2.3%,11.2µM*,1.1%
COc1ccnc(N2CCN(c3ccc(Cl)cc3)CC2)c1C#N,?,-23.3%,?,-11.1%,12.6µM*,?
O=C(NCCN1C(=O)S/C(=C\c2cccs2)C1=O)c1ccc(=O)[nH]c1,-13.1%,-2.8%,?,1.0%,1.2%,4.1%
SMILES,HPGD block,Tau fluor counter,Tau ThT inhib,Tau fibril FP,ALDH1A1 inh,KDM4E inh
Nc1nc2ccc([N+](=O)[O-])c(N)c2s1,-24.9%,?,11.2µM*,?,?,-5.6%
CCc1ccc(NC(=O)COC(=O)/C=C/c2c(C)nn(C3CCS(=O)(=O)C3)c2Cl)cc1 (stereo not given),.,-16.5%,-4.9%,-3.7%,?,-4.3%
O=C(NCCc1ccccc1)C1CCN(S(=O)(=O)N2CCCCCC2)CC1,.,10.3%,-6.4%,10.9%,7.08µM*,7.2%
CCCCCCn1c(SCCOC)nc2c1c(=O)[nH]c(=O)n2C,.,-0.1%,1.4%,-7.0%,.,8.1%
COC(=O)c1ccccc1NC(=O)Cn1nc2n(C)c3ccccc3n2c(=O)c1=O,-17.5%,-17.2%,-16.5%,?,6.2%,-11.5%
CCOc1ccc(NC2=CC(=O)CC(c3ccco3)C2)cc1 (stereo not given),.,-4.8%,-7.4%,-2.7%,-10.6%,-11.1%
CCOC(=O)c1cc(-c2cccs2)nn1CCC#N,-14.1%,-8.0%,-13.7%,4.4%,14.1µM*,-10.1%
COC(=O)c1cc(S(=O)(=O)N2CCC(C)CC2)ccc1F,?,3.8%,-3.1%,3.3%,28.2µM*,-0.6%
O=C(CSc1ccccc1C(=O)O)NC1CCCCCC1,.,-1.4%,0.0%,-2.5%,.,2.7%
O=C(Nc1cccc(F)c1)C1CCN(c2nc3ccccc3[nH]2)CC1,.,-15.9%,-14.8%,2.9%,.,.
O=C1C2C3C=CC(C4CC34)C2C(=O)N1/N=C/c1ccc([N+](=O)[O-])o1 (stereo not given),.,-15.3%,-18.6%,1.5%,3.16µM*,-6.8%
Cc1ccccc1NS(=O)(=O)c1cc(S(C)(=O)=O)ccc1Cl,-1.6%,3.1%,0.0%,-1.2%,20µM*,2.2%
O=C(NCc1cccs1)c1ccc(CSc2nc3ccncc3n2Cc2cccc(F)c2)cc1,.,-20.7%,1.9%,1.2%,.,.
Oc1c(Cl)cc(CN(Cc2cc(Cl)c(O)c(Cl)c2)C2CCCCC2)cc1Cl,-2.6%,.,.,.,4.8%[13.5 µM],.
COCCn1c(SCC(=O)Nc2cc(C)nn2-c2ccccc2)nnc1-c1ccncc1,-0.5%,-5.7%,-2.0%,-2.5%,3.5%,-2.9%
COc1ccc(CC(=S)N2CCOCC2)cc1OC,-7.5%,-3.5%,-2.8%,-4.0%,10.5%,0.9%
O=C(c1ccco1)N1CCC[C@@]2(CCN(c3ccncc3)C2)C1,-12.5%,.,.,.,-5.3%,.
COc1cc(/C=N/NC(=O)C2=NNC(=O)C2C)ccc1O (stereo not given),.,-23.3%,.,-3.2%,.,-13.1%
S=C(NCCc1ccccc1)Nc1cccc2cnccc12,.,-12.6%,?,-10.7%,20µM*,?
CC(C)(C)C(=O)OCOP(=O)(OCOC(=O)C(C)(C)C)C(C)(Oc1ccc(O)cc1)P(=O)(OCOC(=O)C(C)(C)C)OCOC(=O)C(C)(C)C,-3.0%,1.1%,-17.5%,8.3%,?,.
O=C(CCc1ccc(S(=O)(=O)N2CCOCC2)cc1)OCc1nc2ccccc2s1,-11.0%,-7.9%,-15.7%,11.0%,7.94µM*,-4.1%

# High-throughput results (PubChem BioAssay)
